# Inconclusive results are not listed. Entries that show only a call come without a potency. Unmarked numbers belong to inactive results. Calls of active or inactive are those of the source. The call rests on the fitted dose curve; in most records, active means well fitted curve in the direction sought with a large enough effect; inconclusive means small, poorly fitted or top-dose-only effect, or another doubt; inactive means no such curve, though single readings can be large; an effect the other way counts as inactive or inconclusive.
# Tests used:
# [1] = qHTS of pediatric cancer cell lines to identify multiple opportunities for drug repurposing: Primary screen for Saos-2 cells (AID 1347097); further: nearly all actives have a fitted effect of over 40% in size; further: potency means the concentration at half of the fitted maximal effect
# Procedure, shortened: (§1)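 Phenotypic viability qHTS, 48 h compound exposure, CellTiter-Glo luminescence read-out; multi-concentration dosing so that potency and efficacy derive directly from the primary screen's curves.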
# [2] = qHTS of pediatric cancer cell lines to identify multiple opportunities for drug repurposing: Primary screen for SK-N-SH cells (AID 1347098); further: nearly all actives have a fitted effect of over 65% in size; further: potency means the concentration at half of the fitted maximal effect;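 on activity change, negative = cytotoxic: DMSO served as neutral control and bortezomib at 2.3 µM as positive control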
# Procedure, shortened: (§2)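 Cells (500-1,000/well) rested 5 h, then received compounds for 48 h; metabolically active cells were measured by CellTiter-Glo luminescence. Final concentrations spanned up to 46 µM (MIPE, 11-point) or 0.59 nM-46 µM (NPC, 8-point) in primary screens, 11-point in follow-ups.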
# [3] = qHTS of pediatric cancer cell lines to identify multiple opportunities for drug repurposing: Primary screen for NB1643 cells (AID 1347099); further: nearly all actives have a fitted effect of over 50% in size; further: potency means the concentration at half of the fitted maximal effect
# Procedure, shortened: as §1
# [4] = qHTS of pediatric cancer cell lines to identify multiple opportunities for drug repurposing: Primary screen for BT-12 cells (AID 1347101); further: nearly all actives have a fitted effect of over 25% in size; further: potency means the concentration at half of the fitted maximal effect
# Procedure, shortened: as §2
# [5] = qHTS of pediatric cancer cell lines to identify multiple opportunities for drug repurposing: Primary screen for Rh18 cells (AID 1347102); further: nearly all actives have a fitted effect of over 65% in size; further: potency means the concentration at half of the fitted maximal effect
# Procedure, shortened: as §2
# [6] = qHTS of pediatric cancer cell lines to identify multiple opportunities for drug repurposing: Primary screen for OHS-50 cells (AID 1347103); further: nearly all actives have a fitted effect of over 40% in size; further: potency means the concentration at half of the fitted maximal effect
# Procedure, shortened: as §2
# [7] = qHTS of pediatric cancer cell lines to identify multiple opportunities for drug repurposing: Primary screen for RD cells (AID 1347104); further: nearly all actives have a fitted effect of over 55% in size; further: potency means the concentration at half of the fitted maximal effect
# Procedure, shortened: as §1
# [8] = qHTS of pediatric cancer cell lines to identify multiple opportunities for drug repurposing: Primary screen for MG 63 (6-TG R) cells (AID 1347105); further: nearly all actives have a fitted effect of over 50% in size
# Procedure, shortened: as §1
# [9] = qHTS of pediatric cancer cell lines to identify multiple opportunities for drug repurposing: Primary screen for control Hh wild type fibroblast cells (AID 1347106); further: nearly all actives have a fitted effect of over 55% in size; further: potency means the concentration at half of the fitted maximal effect;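 on activity change, negative = cytotoxic: series mostly up to about 46 µM; a drop in luminescence marks cytotoxicity and a rise apparent proliferation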
# Procedure, shortened: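 Viability after 48 h compound treatment at 37C, 500-1,000 cells/well, read as ATP luminescence with CellTiter-Glo. Primary screens used 11-point (MIPE, 0.78 nM-46 µM) or 8-point (NPC, 0.59 nM-46 µM) final concentrations; follow-up screens used 11-point dilutions.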
# [10] = qHTS of pediatric cancer cell lines to identify multiple opportunities for drug repurposing: Primary screen for LAN-5 cells (AID 1347100); further: potency means the concentration at half of the fitted maximal effect
# Procedure, shortened: as §2
structure (smiles),measurement,setting,value
Nc1ccc(C(=O)NCC(=O)O)cc1,Potency,[1],inactive
same,Potency,[2],inactive
same,Potency,[3],inactive
same,Potency,[4],inactive
same,Potency,[5],inactive
same,Potency,[6],inactive
same,Potency,[7],inactive
same,Potency,[8],inactive
same,Potency,[9],inactive
OCCOCCN1CCN(C2=Nc3ccccc3Sc3ccccc32)CC1,Potency,[1],inactive
same,Potency,[2],inactive
same,Potency,[3],inactive
same,Potency,[10],inactive
same,Potency,[4],inactive
same,Potency,[7],inactive
same,Potency,[8],inactive
same,Potency,[9],inactive
COc1ccc(-c2cc(C(F)F)nn2-c2ccc(S(N)(=O)=O)cc2)cc1F,Potency,[1],inactive
same,Potency,[2],inactive
same,Potency,[3],inactive
same,Potency,[4],inactive
same,Potency,[5],inactive
same,Potency,[6],inactive
same,Potency,[7],inactive
same,Potency,[8],inactive
same,Potency,[9],inactive
CC(C)Cn1cnc2c1c(=O)n(C)c(=O)n2C,Potency,[1],inactive
same,Potency,[2],inactive
same,Potency,[3],inactive
same,Potency,[10],inactive
same,Potency,[4],inactive
same,Potency,[6],inactive
same,Potency,[7],inactive
same,Potency,[9],inactive
CCCCCCCCCCCCCCCC(=O)O,Potency,[1],inactive
same,Potency,[2],inactive
same,Potency,[3],inactive
same,Potency,[4],inactive
same,Potency,[5],inactive
same,Potency,[6],inactive
same,Potency,[7],inactive
same,Potency,[8],inactive
same,Potency,[9],inactive
OCc1ccccn1,Potency,[1],inactive
same,Potency,[2],inactive
same,Potency,[3],inactive
same,Potency,[10],inactive
same,Potency,[4],inactive
same,Potency,[6],inactive
same,Potency,[7],inactive
same,Potency,[8],inactive
same,Potency,[9],inactive
CN(CCCN1c2ccccc2CCc2ccccc21)CC(=O)c1ccc(Cl)cc1,Potency,[1],inactive
same,Potency,[2],inactive
same,Potency,[3],inactive
same,Potency,[10],inactive
same,Potency,[5],inactive
same,Potency,[7],inactive
same,Potency,[8],inactive
same,Potency,[9],inactive
COc1ccc(CCN(C)CCCN2CCc3cc(OC)c(OC)cc3CC2=O)cc1OC,Potency,[1],inactive
same,Potency,[2],inactive
same,Potency,[3],inactive
same,Potency,[4],inactive
same,Potency,[5],inactive
same,Potency,[6],inactive
same,Potency,[7],inactive
same,Potency,[8],inactive
same,Potency,[9],inactive
CCCCCCCCCCCCCC(=O)OC(C)C,Potency,[1],inactive
same,Potency,[2],inactive
same,Potency,[3],inactive
same,Potency,[10],inactive
same,Potency,[4],inactive
same,Potency,[6],inactive
same,Potency,[7],inactive
same,Potency,[9],inactive
CC(=C(CCOC(=O)C(C)C)SSC(CCOC(=O)C(C)C)=C(C)N(C=O)Cc1cnc(C)nc1N)N(C=O)Cc1cnc(C)nc1N,Potency,[1],inactive
same,Potency,[2],inactive
same,Potency,[3],inactive
same,Potency,[4],inactive
same,Potency,[5],inactive
same,Potency,[6],inactive
same,Potency,[7],inactive
same,Potency,[8],inactive
same,Potency,[9],inactive
NC(N)=NN=C(/C=C/c1ccc([N+](=O)[O-])o1)/C=C/c1ccc([N+](=O)[O-])o1,Potency,[2],3.86 µM (active)
same,Potency,[3],15 µM (active)
same,Potency,[10],2.11 µM (active)
same,Potency,[4],0.978 µM (active)
same,Potency,[5],1.19 µM (active)
same,Potency,[7],0.841 µM (active)
same,Potency,[9],21.1 µM (active)
CCCCCCCCCCC[C@@H](C[C@@H]1OC(=O)[C@H]1CCCCCC)OC(=O)[C@H](CC(C)C)NC=O,Potency,[2],inactive
same,Potency,[3],inactive
same,Potency,[10],inactive
same,Potency,[4],inactive
same,Potency,[5],inactive
same,Potency,[9],inactive
C#C[C@]1(O)CC[C@H]2[C@@H]3CCc4cc(OC)ccc4[C@H]3CC[C@@]21C,Potency,[1],inactive
same,Potency,[3],inactive
same,Potency,[4],inactive
same,Potency,[5],inactive
same,Potency,[7],inactive
same,Potency,[8],inactive
same,Potency,[9],inactive
C[C@H]1[C@H]2CC[C@H]3[C@@H]4CC=C5C[C@@H](N(C)C)CC[C@]5(C)[C@H]4CC[C@]23CN1C,Potency,[2],inactive
same,Potency,[3],inactive
same,Potency,[10],inactive
same,Potency,[4],inactive
same,Potency,[5],inactive
same,Potency,[8],inactive
same,Potency,[9],inactive
CCCN(CCc1cccs1)[C@H]1CCc2c(O)cccc2C1,Potency,[2],inactive
same,Potency,[3],inactive
same,Potency,[10],inactive
same,Potency,[4],inactive
same,Potency,[5],inactive
same,Potency,[7],inactive
same,Potency,[8],inactive
same,Potency,[9],inactive
CCN[C@@H]1C[C@H](N)[C@@H](OC2OC(CN)=CCC2N)[C@H](O)[C@H]1O[C@H]1OC[C@](C)(O)[C@H](NC)[C@H]1O (some centres not stated),"activity change, negative = cytotoxic",[2],-5.21% [at 0.741 µM]
same,"activity change, negative = cytotoxic",[3],4.64% [at 0.597 µM]
same,"activity change, negative = cytotoxic",[10],-0.753% [at 0.597 µM]
same,"activity change, negative = cytotoxic",[4],7.6% [at 0.745 µM]
same,"activity change, negative = cytotoxic",[5],7.22% [at 0.597 µM]
same,"activity change, negative = cytotoxic",[6],0.649% [at 0.73 µM]
same,"activity change, negative = cytotoxic",[7],-1.92% [at 0.597 µM]
same,"activity change, negative = cytotoxic",[8],-16.5% [at 0.597 µM]
same,"activity change, negative = cytotoxic",[9],8.24% [at 0.597 µM]
CCC(C(=O)OCCOCCN(CC)CC)c1ccccc1 (configuration not stated),Potency,[2],inactive
same,Potency,[3],inactive
same,Potency,[10],inactive
same,Potency,[4],inactive
same,Potency,[5],inactive
same,Potency,[6],inactive
same,Potency,[7],inactive
same,Potency,[9],inactive
O=C(CCN1CCN2CCCC2C1)N1c2ccccc2Sc2ccc(Cl)cc21 (configuration not stated),Potency,[2],inactive
same,Potency,[3],inactive
same,Potency,[10],inactive
same,Potency,[4],inactive
same,Potency,[7],inactive
same,Potency,[9],inactive
O=[N+]([O-])c1cccc(S(=O)(=O)NCCNS(=O)(=O)c2cccc([N+](=O)[O-])c2)c1,Potency,[2],inactive
same,Potency,[3],inactive
same,Potency,[10],inactive
same,Potency,[4],inactive
same,Potency,[5],inactive
same,Potency,[7],inactive
same,Potency,[8],inactive
same,Potency,[9],inactive
C#C[C@]1(O)CC[C@H]2[C@@H]3CCC4=CC(=O)CC[C@@H]4[C@H]3CC[C@@]21CC,Potency,[2],inactive
same,Potency,[3],inactive
same,Potency,[10],inactive
same,Potency,[4],inactive
same,Potency,[5],inactive
same,Potency,[6],inactive
same,Potency,[7],inactive
same,Potency,[8],inactive
same,Potency,[9],inactive
CC[C@]12CCCN3CCc4c(n(c5ccccc45)C(=O)C1)[C@@H]32,Potency,[1],13.3 µM (active)
same,Potency,[3],inactive
same,Potency,[6],27.6 µM (active)
same,Potency,[9],inactive
CC(CNC1CCCCC1)OC(=O)c1ccccc1 (configuration not stated),Potency,[2],inactive
same,Potency,[3],inactive
same,Potency,[10],inactive
same,Potency,[4],inactive
same,Potency,[5],inactive
same,Potency,[6],inactive
same,Potency,[7],inactive
same,Potency,[9],inactive
CN1CCc2cccc3c2[C@H]1Cc1ccc(O)c(O)c1-3,Potency,[1],21.1 µM (active)
same,Potency,[10],11.9 µM (active)
same,Potency,[8],inactive
same,Potency,[9],inactive
